# Compounds with a hit are over-represented: about 4.7% of the library has one in this group of screens.
# Calb FLC = C. albicans growth modulation with fluconazole | C. albicans CaCi-2 (fluconazole-resistant clinical isolate) + fluconazole, Alamar Blue growth, 48 h | growth inhibition, % (concentration not given with the values) | 300,000 compounds, 0.57% hits | AID 1979;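 active means growth inhibition above about 58% in most replicates, limit read from the data, passing the limit was not always enough; inconclusive means exactly half the replicates above a set limit; inactive means most replicates below a set limit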;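 further: all wells also contain fluconazole at 8 µg/ml as a sub-toxic cotreatment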
# tim23-1 inh = growth inhibitors of tim23-1 mutant yeast; 330,000 compounds, 1.3% hits; AID 463212; inhibition, % at 20 µM; S. cerevisiae tim23-1 growth, BacTiter-Glo luminescence, 24 h;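 active means growth inhibition of the mutant yeast at or above 50%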;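 further: temperature-sensitive mutant grown at 25 °C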
# TIM10 inh = growth inhibitors of TIM10 yeast strain; S. cerevisiae TIM10 strain growth, BacTiter-Glo luminescence, 24 h; AID 463195; 330,000 compounds, 1.4% hits; inhibition, % at 10 µM;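 active means inhibition of 40% or more at the single tested concentration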;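 further: wild-type TIM10 isogenic control strain grown at permissive 25 °C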
# SKKanGAS inh = inhibitors of SKKanGAS S. pyogenes growth in kanamycin (SK-promoter or general growth effect). inhibition, % at 7.5 µM. 300,000 compounds, 1.3% hits. BacTiter-Glo, 6 h;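 active means mean replicate score, as percent of positive control median, at least 50; inconclusive means mean below 50 but one replicate at or above 50; inactive means mean and every replicate below 50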;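 further: strain carries kanamycin resistance gene driven by streptokinase promoter and grows in 40 µg/ml kanamycin; loss of luminescence reflects streptokinase promoter inhibition or plain growth inhibition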
# tim10-1 inh = growth inhibitors of tim10-1 mutant yeast. S. cerevisiae tim10-1 ts strain growth, BacTiter-Glo, 24 h. inhibition, % at 20 µM. 330,000 compounds, 2.2% hits. AID 463190;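 active means inhibition of at least 40%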;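 further: mutant grown at 25 °C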
# PfHsp90 set2 = growth inhibition of yeast expressing Plasmodium Hsp90 | S. cerevisiae expressing PfHsp90, BacTiter-Glo ATP, 48 h; yeast lacking PDR1 and PDR3 efflux regulators | inhibition, % at 9.4 µM | 310,000 compounds, 0.32% hits;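 active means every replicate shows inhibition above about 80%, whatever the replicate mean, limit read from the data; inconclusive means mean inhibition reaches the set limit but some replicate falls short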
# Hits are given with their value; – = inactive; ? = inconclusive; · = no result shown.
SMILES,Calb FLC,tim23-1 inh,TIM10 inh,SKKanGAS inh,tim10-1 inh,PfHsp90 set2
O=C(OCC(=O)C12CC3CC(CC(C3)C1)C2)c1ccc(CO)cc1,·,–,–,·,–,–
O=C1N=c2ccccc2=C1c1sc(=S)n(NC(=O)c2ccccc2)c1O,–,–,–,–,–,–
CC1(c2ccc(Cl)cc2)NC(=O)N(CN2CCOCC2)C1=O (stereo unspecified),–,–,–,–,–,–
CCCCCCCCCc1nc2sc3c(c2c(=O)n1NC(=O)c1ccc([N+](=O)[O-])cc1)CC(C)(C)OC3,–,–,–,64,–,–
Cn1c(CS(=O)Cc2c(Cl)cccc2Cl)nnc1SCc1c(Cl)cccc1Cl (stereo unspecified),–,–,–,–,–,–
CCCOCc1ccc(O)c2ncccc12,90,–,–,82,–,–
COC(=O)c1ccc(CSc2nc3ccccc3s2)o1,–,–,–,–,–,–
CO[C@H]1C=CO[C@@]2(C)Oc3c(C)c(O)c4c(O)c(c(C=NN5CCN(C)CC5)c(O)c4c3C2=O)NC(=O)C(C)=CC=C[C@H](C)[C@H](O)[C@@H](C)[C@@H](O)[C@@H](C)[C@H](OC(C)=O)[C@@H]1C,·,–,–,106,–,–
CC(C)CN(Cc1cc(=O)oc2cc3c(cc12)CCCC3)CC(C)C,–,–,–,54,–,–
CC(C)c1ccc(O)c(NC(=O)c2cccnc2)c1,–,–,–,–,–,–
Cc1cc(=O)oc2cc(OCC(=O)N3CCN(C(=O)C4COc5ccccc5O4)CC3)ccc12 (stereo unspecified),–,–,–,77.9,–,–
NC(=O)c1ccc(-c2nnc(Nc3ccc(S(N)(=O)=O)cc3)c3ccccc23)cc1,–,–,–,–,–,–
COc1ccc(C(=O)NC(=S)NNC(=O)c2ccccc2O)cc1,–,–,–,101.7,–,–
O=C(CCC(=O)c1ccc(Cl)cc1)OCc1nc2ccsc2c(=O)[nH]1,–,–,–,–,–,–
CC(=NNC(=S)N(Cc1ccccn1)Cc1ccccn1)c1cnccn1,·,·,·,·,·,110
O=C1C2ON(c3ccccc3)C(c3ccccc3F)C2C(=O)N1c1ccccc1 (stereo unspecified),–,–,–,–,–,–
CCOc1ccccc1NC(=O)/C=C/c1ccccc1[N+](=O)[O-],–,–,–,–,–,–
COc1ccc(C2CC(c3ccccc3)=NN2C(=O)c2cccs2)cc1 (stereo unspecified),–,–,–,59,–,–
Cc1ccc(SCC(=O)N2c3ccccc3Sc3ccccc32)cc1,–,–,–,51.5,–,–
CC(C)c1ccc(O)c(NC(=S)NC(=O)c2ccc3c(c2)OCO3)c1,–,–,–,60,–,–
CCOC(=O)c1c(NC(=O)C2Cc3ccccc3C(=O)O2)sc2c1CCCC2 (stereo unspecified),104,–,–,–,–,–
COc1ccc(NC(=O)c2sc3ncnc(N4CCN(c5ccccn5)CC4)c3c2C)cc1Cl,–,–,–,–,–,103
O=C1CCCN1CC(O)CS(=O)(=O)Cc1ccc(Cl)c(Cl)c1 (stereo unspecified),–,–,–,–,–,–
O=C(Oc1ccc2c(=O)c(Oc3ccc4ccccc4c3)coc2c1)c1cccnc1,–,–,–,–,–,–
CC(=O)O[C@H]1[C@H](O)[C@H](Oc2c(O)c(C)c3c4c2[C@@H](C)CC[C@@H]4[C@@H](C)C[C@H]3C=C(C)C)O[C@@H](C)[C@H]1O,·,–,–,·,–,118.1
SMILES,Calb FLC,tim23-1 inh,TIM10 inh,SKKanGAS inh,tim10-1 inh,PfHsp90 set2
O=C(NC(=S)Nn1cnc2c(cnn2-c2ccccc2)c1=O)c1ccc(Cl)cc1,101,–,–,–,–,–
Cc1nc(NC(=O)c2ccc(Cl)cc2)sc1-c1csc(Nc2cccc(F)c2)n1,–,·,·,73,·,·
Cc1ccc(N=C2C(=O)Nc3c(C)cccc32)cc1,–,–,–,–,–,–
CN(C)c1nc(Cl)nc(N(C#N)CCOc2ccccc2)n1,113,–,–,–,–,–
Cc1cc(C)n(CCN(C)C(=O)C2CCC(=O)N(CCc3cccc(F)c3)C2)n1 (stereo unspecified),–,–,–,–,–,–
COc1cc(C(=O)NNC(=S)NC(=O)c2ccc3c(c2)OCO3)cc(OC)c1OC,–,–,–,77,–,·
Cc1cc(C)nc(N2C(=O)CC(Cc3ccc(Cl)cc3)C2=O)n1 (stereo unspecified),–,–,–,–,–,–
COC(=O)CC(N)c1ccc(Br)cc1 (stereo unspecified),–,–,–,–,–,–
CC(C)=CCc1c(O)cc2oc3c(CC=C(C)C)c(O)c(O)c(CC=C(C)C)c3c(=O)c2c1O,–,–,–,101,–,–
S=c1nc(-c2ccc(Br)cc2)oc2c1CCCC2,–,–,–,–,–,–
CCN(CC)c1ccc(/C=N/NC(=O)CNC(=O)C2COc3ccccc3O2)c(O)c1 (stereo unspecified),89,–,–,59,–,·
O=S(=O)(Nc1c(S(=O)(=O)c2ccccc2)c2nc3ccccc3nc2n1C1CCCCC1)c1ccccc1,–,·,·,91.0,·,–
Cc1ccc(C(O)(C(=O)NNc2ccc3ccccc3n2)c2ccc(C)cc2)cc1,–,–,–,71.2,–,–
CCC(=O)Nc1cccc(NC(=S)NC(=O)c2ccc(Cl)cc2Cl)c1,–,–,–,–,–,–
COC(=O)c1sc(N2C(=O)C(O)=C(C(=O)c3ccc(C)o3)C2c2ccc([N+](=O)[O-])cc2)nc1C (stereo unspecified),–,–,–,63,–,–
CC1CN(C(=O)COc2ccc3c(-c4ccccc4)cc(=O)oc3c2)CC(C)O1 (stereo unspecified),·,–,–,·,–,–
COc1ccc(C(NC(C)=O)c2ccc3cccnc3c2O)c(OC)c1 (stereo unspecified),–,–,–,–,–,·
O=C(NC(=S)NNC(=O)c1cc2ccccc2cc1O)c1ccco1,83,–,–,98,–,·
Nc1nnc(N)c2ccccc12,–,–,–,·,–,–
O=C(NNc1ccc(Cl)cc1)C1CCC1,85,–,–,–,–,–
CN1CCN(C(=O)c2ccc(CSc3ccc(Cl)cc3)cc2)CC1,–,–,–,–,–,–
O=c1oc2c(CN3CCOCC3)c(O)c(Cl)cc2c2c1CCCC2,–,–,–,–,–,–
Cc1ccc(OCc2cc(C(=O)N(C)Cc3cnc4ccccn34)no2)cc1C,–,–,–,–,–,–
Cn1c(SCC(=O)Nc2sccc2C#N)nnc1C1CC1,·,–,–,·,–,–
CC1(C)Cc2ccccc2C(N/N=C/c2ccc([N+](=O)[O-])cc2)=N1,75,–,–,–,–,–
COc1ccc(COC(=O)c2cccc(S(=O)(=O)N3CCN(C(C)=O)CC3)c2)cc1,–,–,–,–,–,·
COc1cc(C(=O)NCC(=O)NNC(=O)C2COc3ccccc3O2)cc(OC)c1OC (stereo unspecified),·,–,–,·,–,–
O=C(O)C(Oc1ccc2c(c1)oc(=O)c1ccccc12)c1ccccc1 (stereo unspecified),–,–,–,–,–,–
Cc1ccc2nc(-c3ccc(NS(=O)(=O)c4ccc(F)c(F)c4)cc3)sc2c1,–,·,·,76.1,·,–
